The source made the active and inactive calls. Rule for the calls: active = hit-call score of the fitted dose curve at least 0.9, where 1 is the maximum; inactive = score below 0.9.
What was measured:
Conditions in all cases: mRNA level, 48 h; actives raise or lower the signal
CYP4A11 (gene 1579) = test: LTEA_HepaRG_CYP4A11: Life Technologies and Expression Analysis (LTEA) Assay for CYP4A11 using HepaRG (AID 2283486)
In short: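 Readout is CYP4A11 transcript level by qRT-PCR, normalized to three housekeeping genes and fitted bidirectionally against 0.5% DMSO. Human HepaRG cells were treated 48 h, in duplicate, with an 8-point half-log series topping at 100 uM.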

[1] = read-out: Cytochrome P450 3A4 (Homo sapiens) (UniProt P08684); test: LTEA_HepaRG_CYP3A4: Life Technologies and Expression Analysis (LTEA) Assay for CYP3A4 using HepaRG (AID 2283487)
In short: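 HepaRG, 48 h exposure, 8-pt CRC from 100 uM (half-log), 0.5% DMSO, duplicates; serum-free induction medium. Readout: CYP3A4 mRNA, qRT-PCR, ACTB/GAPDH/POLR2A normalization. Bidirectional fit vs DMSO.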

[2] = read-out: DNA damage-inducible transcript 3 (DDIT3), DDIT3 (gene 1649); test: LTEA_HepaRG_DDIT3: Life Technologies and Expression Analysis (LTEA) Assay for DNA damage-inducible transcript 3 (DDIT3) using HepaRG (AID 2283488)
In short: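 qRT-PCR readout (Fluidigm TaqMan), housekeeping-normalized to ACTB, GAPDH, POLR2A. HepaRG cells, 48 h exposure, 8-point half-log series from 100 uM in 0.5% DMSO, duplicates. Gain or loss of signal fitted against DMSO baseline.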

[3] = read-out: Pro-epidermal growth factor (Homo sapiens) (UniProt P01133); test: LTEA_HepaRG_EGF: Life Technologies and Expression Analysis (LTEA) Assay for Epidermal growth factor (EGF) using HepaRG (AID 2283489)
In short: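 EGF transcript measured by Fluidigm TaqMan qRT-PCR with three housekeeping genes for normalization, 48 h after dosing HepaRG cultures in duplicate (top 100 uM, half-log steps, 0.5% DMSO vehicle). Gain or loss relative to DMSO fitted.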

[4] = read-out: Early growth response protein 1 (EGR1) transcription factor, EGR1 (gene 1958); test: LTEA_HepaRG_EGR1: Life Technologies and Expression Analysis (LTEA) Assay for Early growth response protein 1 (EGR1) transcription factor using HepaRG (AID 2283490)
In short: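 EGR1 transcript levels quantified by qRT-PCR (Fluidigm arrays) against three housekeeping genes after 48 h chemical exposure of HepaRG cells. Eight-point half-log series topping at 100 uM, 0.5% DMSO vehicle, analyzed for gain or loss.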

[5] = read-out: Ezrin (EZR), EZR (gene 7430); test: LTEA_HepaRG_EZR: Life Technologies and Expression Analysis (LTEA) Assay for Ezrin (EZR) using HepaRG (AID 2283491)
In short: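 Read-out is EZR transcript level by qRT-PCR, normalized to three housekeeping genes and fitted bidirectionally against the DMSO control. Human HepaRG cells received test chemicals for 48 h at eight half-log concentrations up to 100 uM in 0.5% DMSO.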

CYP3A5 (gene 1577) = test: LTEA_HepaRG_CYP3A5: Life Technologies and Expression Analysis (LTEA) Assay for CYP3A5 using HepaRG (AID 2283493)
In short: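 qRT-PCR read-out: CYP3A5 transcript in HepaRG lysates, housekeeping-normalized (ACTB/GAPDH/POLR2A), fitted bidirectionally against 0.5% DMSO baseline. Exposure 48 h, eight half-log concentrations up to 100 uM, duplicates.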

[6] = read-out: Fatty Acid-Binding Protein 1 (FABP1), FABP1 (gene 2168); test: LTEA_HepaRG_FABP1: Life Technologies and Expression Analysis (LTEA) Assay for Fatty Acid-Binding Protein 1 (FABP1) using HepaRG (AID 2283494)
In short: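 FABP1 expression by TaqMan qRT-PCR, normalised to three housekeeping genes, in HepaRG cells after 48 h chemical treatment. Eight-point half-log series topping at 100 uM in 0.5% DMSO, duplicates; gain or loss fitted relative to vehicle.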

[7] = read-out: Cytochrome P450 4A22 (Homo sapiens) (UniProt Q5TCH4); test: LTEA_HepaRG_CYP4A22: Life Technologies and Expression Analysis (LTEA) Assay for Cytochrome P450 4A22 (CYP4A22) using HepaRG (AID 2283495)
In short: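 Gene expression measured by qRT-PCR against three housekeeping genes (ACTB, GAPDH, POLR2A), with gain or loss fitted relative to 0.5% DMSO vehicle. HepaRG cultures received 48 h chemical treatment, top concentration 100 uM, half-log steps, duplicate wells.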

[8] = read-out: Cytochrome P450 7A1 (Homo sapiens) (UniProt P22680); test: LTEA_HepaRG_CYP7A1: Life Technologies and Expression Analysis (LTEA) Assay for Cytochrome P450 7A1 (CYP7A1) using HepaRG (AID 2283496)
In short: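 Using 0.5% DMSO as vehicle and baseline, chemicals were tested in duplicate over an 8-point range from 100 uM on HepaRG cells for 48 h; qRT-PCR signals were normalised to ACTB, GAPDH and POLR2A.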

[9] = read-out: Glutathione S-Transferase (GSTA2), GSTA2 (gene 2939); test: LTEA_HepaRG_GSTA2: Life Technologies and Expression Analysis (LTEA) Assay for Glutathione S-Transferase (GSTA2) using HepaRG (AID 2283497)
In short: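 GSTA2 transcript levels came from Fluidigm TaqMan qRT-PCR normalized to three housekeeping genes, fitted in both directions against DMSO. HepaRG cultures received chemicals for 48 h in serum-free induction medium (0.5% DMSO), 8 half-log concentrations up to 100 uM, duplicate.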

[10] = read-out: Glutamate-cysteine ligase catalytic (GCLC), GCLC (gene 2729); test: LTEA_HepaRG_GCLC: Life Technologies and Expression Analysis (LTEA) Assay for Glutamate-cysteine ligase catalytic (GCLC) using HepaRG (AID 2283498)
In short: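 Expression by TaqMan qRT-PCR, normalized to three housekeeping genes (ACTB, GAPDH, POLR2A), with up- or down-regulation fitted against DMSO. HepaRG cells dosed in duplicate for 48 h with 8 half-log concentrations up to 100 uM, vehicle 0.5% DMSO.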

[11] = read-out: growth arrest and DNA damage 45 (GADD45G), GADD45G (gene 10912); test: LTEA_HepaRG_GADD45G: Life Technologies and Expression Analysis (LTEA) Assay for growth arrest and DNA damage 45 (GADD45G) using HepaRG (AID 2283499)
In short: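 GADD45G transcript level by qRT-PCR (housekeeping-normalized: ACTB, GAPDH, POLR2A) after 48 h chemical treatment of a single HepaRG lot in serum-free induction medium; eight-point half-log series up to 100 uM in 0.5% DMSO, duplicates, up- or down-regulation scored.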

[12] = read-out: Glutathione S-transferase M3 (GSTM3), GSTM3 (gene 2947); test: LTEA_HepaRG_GSTM3: Life Technologies and Expression Analysis (LTEA) Assay for Glutathione S-transferase M3 (GSTM3) using HepaRG (AID 2283501)
In short: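 GSTM3 transcript levels came from Fluidigm TaqMan qRT-PCR normalized to three housekeeping genes, fitted in both directions against DMSO. HepaRG cultures received chemicals for 48 h in serum-free induction medium (0.5% DMSO), 8 half-log concentrations up to 100 uM, duplicate.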

[13] = read-out: Heat shock 70 kDa protein 1 (HSPA1A), gene 3303; test: LTEA_HepaRG_HSPA1A: Life Technologies and Expression Analysis (LTEA) Assay for Heat shock 70 kDa protein 1 (HSPA1A) using HepaRG (AID 2283502)
In short: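 HepaRG, 48 h exposure, 8-pt half-log CRC from 100 uM in 0.5% DMSO, duplicates. Readout: TaqMan qRT-PCR of HSPA1A mRNA, housekeeping-normalized (ACTB/GAPDH/POLR2A). Bidirectional fit vs 0.5% DMSO baseline.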

[14] = read-out: Hypoxia-inducible factor 1-alpha (Homo sapiens) (UniProt Q16665); test: LTEA_HepaRG_HIF1A: Life Technologies and Expression Analysis (LTEA) Assay for Hypoxia-inducible factor 1 (HIF1A) Trancription factor using HepaRG (AID 2283503)
In short: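 Gain- or loss-of-signal HIF1A mRNA changes are fitted against a DMSO baseline. HepaRG cultures receive eight concentrations, highest 100 uM, for 48 h in serum-free induction medium with 0.5% DMSO.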

[15] = read-out: 3-Hydroxy-3-Methylglutaryl-CoA Synthase 2 (HMGCS2), HMGCS2 (gene 3158); test: LTEA_HepaRG_HMGCS2: Life Technologies and Expression Analysis (LTEA) Assay for 3-Hydroxy-3-Methylglutaryl-CoA Synthase 2 (HMGCS2) using HepaRG (AID 2283504)
In short: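 Readout is HMGCS2 transcript by qRT-PCR, housekeeping-normalised (ACTB/GAPDH/POLR2A) and fitted bidirectionally against 0.5% DMSO. Differentiated HepaRG cells received chemicals 48 h, duplicate wells, eight half-log concentrations topping at 100 uM.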

HGF (gene 3082) = test: LTEA_HepaRG_HGF: Life Technologies and Expression Analysis (LTEA) Assay for Hepatocyte Growth Facto (HGF) using HepaRG (AID 2283505)
In short: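 HGF transcript was quantified by TaqMan qRT-PCR against three housekeeping genes after 48 h treatment of HepaRG cells. Exposure ran in duplicate over eight half-log steps topping at 100 uM in 0.5% DMSO vehicle.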

[16] = read-out: Cytochrome P450 3A7 (Homo sapiens) (UniProt P24462); test: LTEA_HepaRG_CYP3A7: Life Technologies and Expression Analysis (LTEA) Assay for CYP3A7 using HepaRG (AID 2283492)
In short: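 CYP3A7 transcript measured by qRT-PCR (ACTB, GAPDH, POLR2A normalization) after 48 h chemical exposure of HepaRG cells in duplicate. Eight half-log concentrations, maximum 100 uM, 0.5% DMSO vehicle; bidirectional curve fitting against DMSO baseline.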

Measured: AC50

Sequence of Cytochrome P450 3A4 (Homo sapiens) (P08684 whole entry, looked up): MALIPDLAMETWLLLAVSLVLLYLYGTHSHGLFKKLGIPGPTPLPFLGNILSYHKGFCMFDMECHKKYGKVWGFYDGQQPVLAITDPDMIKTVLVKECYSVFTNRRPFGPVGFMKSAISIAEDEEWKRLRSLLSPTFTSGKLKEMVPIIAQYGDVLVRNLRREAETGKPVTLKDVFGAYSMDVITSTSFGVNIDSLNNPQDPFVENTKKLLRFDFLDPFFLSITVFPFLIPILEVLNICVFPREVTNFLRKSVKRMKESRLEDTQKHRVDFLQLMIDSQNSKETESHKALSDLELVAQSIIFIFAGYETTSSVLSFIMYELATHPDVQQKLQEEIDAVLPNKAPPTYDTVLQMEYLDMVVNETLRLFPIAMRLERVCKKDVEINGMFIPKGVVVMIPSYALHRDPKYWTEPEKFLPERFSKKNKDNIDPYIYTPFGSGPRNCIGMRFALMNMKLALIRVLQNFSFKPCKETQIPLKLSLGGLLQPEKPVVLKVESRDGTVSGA
Sequence of Hypoxia-inducible factor 1-alpha (Homo sapiens) (Q16665 whole entry, looked up): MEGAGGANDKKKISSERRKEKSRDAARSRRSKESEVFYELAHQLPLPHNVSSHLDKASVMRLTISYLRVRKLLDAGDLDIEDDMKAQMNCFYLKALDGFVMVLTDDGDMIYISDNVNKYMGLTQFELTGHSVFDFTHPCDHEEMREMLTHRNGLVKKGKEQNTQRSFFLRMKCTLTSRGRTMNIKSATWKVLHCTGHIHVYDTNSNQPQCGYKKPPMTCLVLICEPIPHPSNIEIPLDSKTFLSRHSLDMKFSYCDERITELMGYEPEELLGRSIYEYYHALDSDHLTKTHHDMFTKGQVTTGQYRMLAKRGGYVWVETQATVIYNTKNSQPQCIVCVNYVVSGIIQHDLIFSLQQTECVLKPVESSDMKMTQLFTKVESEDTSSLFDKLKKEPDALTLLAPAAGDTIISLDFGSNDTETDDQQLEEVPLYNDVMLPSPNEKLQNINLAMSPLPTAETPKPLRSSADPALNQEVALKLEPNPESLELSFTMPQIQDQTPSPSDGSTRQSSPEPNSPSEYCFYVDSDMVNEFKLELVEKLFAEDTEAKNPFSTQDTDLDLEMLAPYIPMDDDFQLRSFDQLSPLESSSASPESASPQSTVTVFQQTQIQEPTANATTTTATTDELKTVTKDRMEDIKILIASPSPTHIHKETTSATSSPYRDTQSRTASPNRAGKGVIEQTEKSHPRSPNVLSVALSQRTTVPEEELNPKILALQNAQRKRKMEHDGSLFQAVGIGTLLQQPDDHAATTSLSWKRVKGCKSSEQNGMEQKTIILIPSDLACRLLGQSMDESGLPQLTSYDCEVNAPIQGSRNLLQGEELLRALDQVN
Sequence of Cytochrome P450 3A7 (Homo sapiens) (P24462 whole entry, looked up): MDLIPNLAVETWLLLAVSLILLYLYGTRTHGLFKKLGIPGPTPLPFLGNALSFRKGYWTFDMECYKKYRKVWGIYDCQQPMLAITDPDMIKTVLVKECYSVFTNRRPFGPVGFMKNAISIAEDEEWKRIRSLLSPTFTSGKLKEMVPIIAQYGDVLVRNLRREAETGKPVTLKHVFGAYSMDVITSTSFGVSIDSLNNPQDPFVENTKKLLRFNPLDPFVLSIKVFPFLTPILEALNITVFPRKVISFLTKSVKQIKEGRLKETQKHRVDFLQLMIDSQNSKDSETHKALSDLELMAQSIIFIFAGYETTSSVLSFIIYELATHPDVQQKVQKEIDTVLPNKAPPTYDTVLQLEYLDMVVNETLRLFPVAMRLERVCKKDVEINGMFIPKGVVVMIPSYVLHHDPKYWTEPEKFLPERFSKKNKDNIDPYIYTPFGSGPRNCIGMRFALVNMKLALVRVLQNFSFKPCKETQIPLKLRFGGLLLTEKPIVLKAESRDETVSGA

ClC1=C(Cl)[C@]2(Cl)[C@@H]3[C@@H](Cl)[C@H]4O[C@H]4[C@@H]3C1(Cl)C2(Cl)Cl
inactive: [2] | [3] | [4] | [5] | CYP3A5 (gene 1577) | [10] | [11] | [12] | [13] | [14] | HGF (gene 3082)
active: CYP4A11 (gene 1579) 31.1 µM | [1] 1.35 µM | [6] 50 µM | [7] 24.9 µM | [8] 13.3 µM | [9] 82.5 µM | [15] 18.4 µM

NS(=O)(=O)C(F)(F)C(F)(F)C(F)(F)C(F)(F)C(F)(F)C(F)(F)C(F)(F)C(F)(F)F
active: CYP4A11 (gene 1579) 12.6 µM | [1] 10.7 µM | [2] 28.9 µM | [3] 8.93 µM | [4] 89 µM | [5] 11.4 µM | CYP3A5 (gene 1577) 21 µM | [6] 9.04 µM | [7] 11.1 µM | [8] 8.86 µM | [9] 13 µM | [10] 5.02 µM | [11] 50 µM | [13] 75.5 µM | [14] 11.4 µM | [15] 12.8 µM | HGF (gene 3082) 12.9 µM
inactive: [12]

CCC(=O)O[C@H]1CC[C@H]2[C@@H]3CCC4=CC(=O)CC[C@]4(C)[C@H]3CC[C@]12C
active: CYP4A11 (gene 1579) 1.16 µM | [6] 19.9 µM | [7] 0.308 µM | [8] 13.1 µM
inactive: [1] | [2] | [3] | [4] | [5] | [16] | CYP3A5 (gene 1577) | [9] | [10] | [11] | [12] | [13] | [14] | [15] | HGF (gene 3082)

ClC1=C(Cl)[C@]2(Cl)[C@@H]3[C@H]4C[C@H]([C@@H]5O[C@H]45)[C@@H]3[C@@]1(Cl)C2(Cl)Cl
inactive: [3] | [4] | [5] | CYP3A5 (gene 1577) | [10] | [11] | [12] | [13] | [14] | HGF (gene 3082)
active: CYP4A11 (gene 1579) 24.6 µM | [2] 50 µM | [6] 1.86 µM | [7] 32.5 µM | [8] 17.4 µM | [9] 32.6 µM | [15] 30.5 µM

O=NN(c1ccccc1)c1ccccc1
active: CYP4A11 (gene 1579) 50 µM | [7] 50 µM
inactive: [1] | [2] | [3] | [4] | [5] | CYP3A5 (gene 1577) | [6] | [8] | [9] | [10] | [11] | [12] | [13] | [14] | [15] | HGF (gene 3082)

Cc1ccccc1CO[C@@H]1C[C@@]2(C(C)C)CC[C@]1(C)O2
inactive: [2] | [3] | [4] | [5] | [16] | CYP3A5 (gene 1577) | [6] | [7] | [8] | [9] | [10] | [11] | [12] | [14] | [15] | HGF (gene 3082)
active: [1] 23.1 µM | [13] 50 µM

— PubChem BioAssay (EPA / NIEHS)
